{"source": "paper PMC7819943", "about": "“Rice protein-binding microarrays: a tool to detect cis-acting elements near promoter regions in rice”", "note": "The full ranking holds about 68,000 sequences; the median of “fluorescence intensity (a.u.)” is about 9,100, and the highest 2% start at about 16,000. This is one part of a sample in which the highest values are shown more often than they occur."}
{"target": "OsWRKY34 (Oryza sativa, UniProt Q0JBA9 1-250)", "sequence (Q0JBA9 entry or part of it)": "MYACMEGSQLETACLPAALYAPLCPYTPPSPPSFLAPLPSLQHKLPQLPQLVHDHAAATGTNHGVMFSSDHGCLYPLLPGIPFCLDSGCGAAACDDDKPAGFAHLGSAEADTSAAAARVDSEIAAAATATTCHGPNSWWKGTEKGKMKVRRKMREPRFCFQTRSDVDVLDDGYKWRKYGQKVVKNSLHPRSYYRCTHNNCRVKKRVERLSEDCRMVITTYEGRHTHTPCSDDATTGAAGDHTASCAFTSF", "assay": "protein-binding microarray (RPBM); PBS, 2% BSA, 51.3 ng/ul salmon testes DNA, 50 uM zinc acetate, 200 nM TF, 25 C, 1 h; high values mean tight binding", "conditions": "protein: recombinant; tags: N-terminal polyhistidine and DsRed monomer fusion (pET32a); label: CyDye5-dUTP incorporated in the synthesized complementary strand; 3' TTTTT single-stranded linker to array surface; dsDNA, one strand shown", "summary_of_the_method": "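Transcription factors were made in E. coli BL21-CodonPlus as N-terminal fusions to a polyhistidine tag and DsRed, then purified on Ni–NTA. After primer extension with Cy5-dUTP and blocking with 2% BSA, a custom Agilent array was exposed for 1 h at 25 °C to 200 nM protein in PBS, 2% BSA, salmon testes DNA and 50 µM zinc acetate. Washed arrays were scanned on an Axon 4000B, and the binding signal is per-feature fluorescence intensity in arbitrary units.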"}
{"sequence": "TTCTTGATCTTTCTGGTTTCTACTGGTTGATTGTACACTTCGGAGTCACCTAGTGCAG", "binding signal": "8500 fluorescence intensity (a.u.)"}
{"sequence": "GCGGAGGCAGGGAGGGTTTTGGAATTTTCGGCCGCCGTTGCGGAGTCACCTAGTGCAG", "binding signal": "10100 fluorescence intensity (a.u.)"}
{"sequence": "GGTAAAACATGTTGGATTTTATTTTGGTGGGATGTGCAATCGGAGTCACCTAGTGCAG", "binding signal": "9620 fluorescence intensity (a.u.)"}
{"sequence": "GCATGTGTTCGTTATGTGTGGTTGGAGATTTTCTCCCACACGGAGTCACCTAGTGCAG", "binding signal": "8470 fluorescence intensity (a.u.)"}
{"sequence": "ACCTGTTTCGTTCGTCCACGCCAGCGCCAACCGGACATGACGGAGTCACCTAGTGCAG", "binding signal": "9460 fluorescence intensity (a.u.)"}
{"sequence": "ATATCTGTTTTTACGGTTCGAGGACGTTTTTATATCCGATCGGAGTCACCTAGTGCAG", "binding signal": "8940 fluorescence intensity (a.u.)"}
{"sequence": "AGTGGTGCATTCTGTTTTTTTATATATTATTATTTGTTTACGGAGTCACCTAGTGCAG", "binding signal": "9050 fluorescence intensity (a.u.)"}
{"sequence": "TCATTCCTATGTTTTTTCTGTGTTTTGCAATTCTCTGTTTCGGAGTCACCTAGTGCAG", "binding signal": "14900 fluorescence intensity (a.u.)"}
{"sequence": "TTTTTGGCTGGTCAAATTTGGCTAGTGTGGGGAGGGTTTTCGGAGTCACCTAGTGCAG", "binding signal": "23600 fluorescence intensity (a.u.)"}
{"sequence": "AAAAAGAGTTCTCTTCTTCACTTCTACTCTTCACAACTTTCGGAGTCACCTAGTGCAG", "binding signal": "9410 fluorescence intensity (a.u.)"}
{"sequence": "TCGACAATGTCACTCCATCATATCATGGCCAAAATATAACCGGAGTCACCTAGTGCAG", "binding signal": "8140 fluorescence intensity (a.u.)"}
{"sequence": "AGGGCGGTGGGGCGGCAAGGGACCAGATGGTGGGGCGGCACGGAGTCACCTAGTGCAG", "binding signal": "11100 fluorescence intensity (a.u.)"}
{"sequence": "CATATTATAAGTCGTTTTGACTTTTTTTTCTTAGTCAATCCGGAGTCACCTAGTGCAG", "binding signal": "12100 fluorescence intensity (a.u.)"}
{"sequence": "CGGGGTTCTTGTGTTTATTGTTAAGATCCGGTTTGCTGAACGGAGTCACCTAGTGCAG", "binding signal": "21900 fluorescence intensity (a.u.)"}
{"sequence": "GGTAGATTATATTAGGTTTTTCTTCGTGTTGTATTCACGACGGAGTCACCTAGTGCAG", "binding signal": "8720 fluorescence intensity (a.u.)"}
{"sequence": "CTCCCTCCGTTTCGAAATGTTTGACGCCGTTGACTTTTTACGGAGTCACCTAGTGCAG", "binding signal": "15900 fluorescence intensity (a.u.)"}
{"sequence": "GGGATCTGAGGCGCGTTTCTTAATTTGCCTTCTCTTTGAGCGGAGTCACCTAGTGCAG", "binding signal": "9220 fluorescence intensity (a.u.)"}
{"sequence": "TGTTTGGTTGGGATACATGGGAATTTTGGTAGGATGGGGACGGAGTCACCTAGTGCAG", "binding signal": "12700 fluorescence intensity (a.u.)"}
{"sequence": "TCAACTCCTCCCTGAGTCTAGTCCCGATCCGCCGTTGACCCGGAGTCACCTAGTGCAG", "binding signal": "13000 fluorescence intensity (a.u.)"}
{"sequence": "GCGAACCGCGAATACAATAGCCGGCGCCCCGCGCGTACACCGGAGTCACCTAGTGCAG", "binding signal": "8070 fluorescence intensity (a.u.)"}
{"sequence": "GTGGGCAGCGGCGGCGGCCGGTGGGAGGAGGGGAAGCATGCGGAGTCACCTAGTGCAG", "binding signal": "8380 fluorescence intensity (a.u.)"}
{"sequence": "CCGTTACATGACGTGGGCCCCACCCAGCCGCGCCAGCCCACGGAGTCACCTAGTGCAG", "binding signal": "8450 fluorescence intensity (a.u.)"}
{"sequence": "ACTCCCTCCGTTTCAAAATGTTTGACATCATTGACTTTTTCGGAGTCACCTAGTGCAG", "binding signal": "11100 fluorescence intensity (a.u.)"}
